SENP8 block-1: SENP8 protease inhibitors, primary screen, biochemical, luminescence; Sentrin-specific protease 8 (Homo sapiens), Q96LD8; purified SENP8, Z-RLRGG-aminoluciferin cleavage; inhibition, % at 10 µM; 330,000 compounds, 1.2% hits; AID 2540, 2010; in the data active = inhibition above about 50%
SENP8 block-2: human SENP8 protease inhibitors, primary screen, biochemical, fluorescence, Nedd8 protein substrate, uHTS | Sentrin-specific protease 8 (Homo sapiens), Q96LD8 | recombinant SENP8 | inhibition, % at 20 µM | 360,000 compounds, 0.64% hits; in the data active = inhibition mostly above about 40%, no sharp cut-off; inactive = mostly below about 27%
Platelet DG rel: inhibitors of platelet dense granule secretion, primary screen, cell-based, MLPCN, human platelets. AID 1663, 2009. 300,000 compounds, 0.22% hits. inhibition, %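 (compounds screened at 7.5 µM in platelet-rich plasma)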. human platelet-rich plasma, SFLLRN dense granule ATP release, luminescence;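 active = mean replicate score, as percent of positive control, at or above 50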
SENP6 block: SENP6 protease inhibitors, primary screen, biochemical, luminescence, uHTS. 330,000 compounds, 1.8% hits. Recombinant SENP6 catalytic domain, aminoluciferin luminescence. AID 2599, 2010. Sentrin-specific protease 6 (Homo sapiens), Q9GZR1. inhibition, % at 10 µM;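 active = inhibition above about 50% at the single tested dose, limit read from the data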
Target sequence (Q9GZR1 628-1112 limits assumed): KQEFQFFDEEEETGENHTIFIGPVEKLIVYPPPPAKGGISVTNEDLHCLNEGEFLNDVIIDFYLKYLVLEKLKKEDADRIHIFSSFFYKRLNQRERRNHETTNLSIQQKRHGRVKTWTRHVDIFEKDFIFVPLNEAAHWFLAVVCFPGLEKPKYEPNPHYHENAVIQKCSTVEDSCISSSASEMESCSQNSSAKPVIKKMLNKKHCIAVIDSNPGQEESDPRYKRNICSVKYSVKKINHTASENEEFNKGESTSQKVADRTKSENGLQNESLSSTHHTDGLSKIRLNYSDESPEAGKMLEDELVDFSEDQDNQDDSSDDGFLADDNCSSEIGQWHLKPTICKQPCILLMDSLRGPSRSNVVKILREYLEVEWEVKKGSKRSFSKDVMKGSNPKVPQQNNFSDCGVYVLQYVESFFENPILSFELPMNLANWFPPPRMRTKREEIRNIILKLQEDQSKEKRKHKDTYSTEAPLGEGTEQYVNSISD
SENP7 block: SENP7 protease inhibitors, primary screen, biochemical, luminescence, uHTS. recombinant SENP7, Z-RLRGG-aminoluciferin luminescence, 40 min. inhibition, % at 5 µM. 330,000 compounds, 1.5% hits. AID 434973, 2010;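 active = inhibition above about 50% at the single test dose, limit read from the data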
Of the large screens only hits and unclear results are named; the others gave an inactive call. An excerpt weighted towards active compounds, which were near 2.4% of everything screened.

CCOc1ncccc1C(=O)NCCc1ccc(Cl)cc1	none
N#Cc1ccc(C#Cc2ccc3oc4ccccc4c(=O)c3c2)cc1	none (no result: Platelet DG rel)
Cc1ccnc(NC(=O)/C=C/c2ccccc2[N+](=O)[O-])c1	SENP8 block-1 69, SENP7 block 78 (no result: SENP8 block-2)
Cc1ccccc1N=C/C=C1/C=C(c2ccccc2)OC(C)(C)O1	none
O=C(O)c1cc(N/N=C/C=C/c2ccccc2[N+](=O)[O-])ccc1Cl	SENP8 block-1 52
O=C(CCOc1ccccc1)Nc1ccccc1[N+](=O)[O-]	none
CC(=O)OCC(=O)Nc1ccc([N+](=O)[O-])cc1Cl	none
N#CC(c1nc2ccccc2nc1N1CCCC1)S(=O)(=O)c1ccccc1 (stereo not given)	SENP8 block-1 72, SENP6 block 74
COc1cc(N=Nc2ccc(Br)cc2)cc(C=O)c1O	SENP8 block-2 44 (no result: SENP8 block-1, Platelet DG rel, SENP6 block, SENP7 block)
C[C@@H]1COC(=O)[C@H](Cc2ccc(F)cc2)C/C=C\C[C@@H](CC(=O)NCCO)C(=O)N1	none (no result: Platelet DG rel)
CC1=NN(c2ccccc2)C(=O)/C1=C/c1ccc(Cl)cc1	SENP8 block-2 41
Cc1cc(C)c2nc(NNC(=O)c3cc(=O)c4ccccc4o3)sc2c1	SENP8 block-1 63, SENP6 block 79
COc1ccc(N2CCN(C(=O)/C=C/[C@H]3O[C@@H](n4ccc(=O)[nH]c4=O)[C@H](O)[C@@H]3O)CC2)cc1	none (no result: SENP8 block-1, Platelet DG rel, SENP6 block, SENP7 block)
[O-]/[N+](=C\C=C\c1ccccc1)c1ccccc1	SENP8 block-1 57, SENP6 block 73
c1csc(-c2ccc3ccccc3n2)c1	SENP8 block-1 57, SENP6 block 76, SENP7 block 80
Cc1c(N2C(=O)c3ccccc3C2(O)c2ccccc2)c(=O)n(-c2ccccc2)n1C (stereo not given)	SENP6 block 95
Nc1nn2c(-c3ccccc3)cc(=O)[nH]c2c1N=Nc1ccc(O)cc1	SENP8 block-2 63.0
O=C(COc1cccc(Br)c1)N/N=C/c1ccc2c(c1)OCCO2	none (no result: SENP8 block-1, Platelet DG rel, SENP6 block, SENP7 block)
O=C(O)C1C(c2ccccc2)c2ccccc2C(O)C1CO (stereo not given)	none (no result: SENP8 block-1, Platelet DG rel, SENP6 block, SENP7 block)
COc1ccc(/C=C2/C(=O)N(c3cccc(F)c3)N=C2C)c(OC)c1	SENP8 block-2 41
COc1cc2c(cc1OC)-c1cc(NC3CCCCCCC3)nc(=O)n1CC2	Platelet DG rel 135
Fc1cccc(F)c1/C=C/c1ccc2ccccc2n1	none
O=c1c2ccccc2c(C=Nc2cccc(S(=O)(=O)NC3=NCCCCC3)c2)c(O)n1Cc1ccccc1	SENP6 block 53
O=C(Nc1ccc(-c2nc3ccccc3[nH]2)cc1)c1ccc2c(c1)OCO2	none
COC(=O)c1cc(-c2ccc(NC(C)=O)cc2)nc2ccccc12	none
COc1ccc(-[n+]2c(C)cc(/C=C3\Sc4ccccc4N3C)cc2C)cc1	SENP8 block-2 43
O=C(O)c1ccc(Nc2nc3ccccc3nc2NS(=O)(=O)c2cccs2)cc1	none
COc1cc(SC)ccc1C(=O)Nc1ccccn1	none
CN(CC(=O)Nc1ccccc1Cl)C(=O)COC(=O)c1nc(Cl)c(Cl)c(Cl)c1Cl	none
CCOc1ccc(NC(=O)CC2Nc3ccccc3NC2=O)cc1 (stereo not given)	none
COc1ccc(C2CC(c3ccccc3)=NN2C(=O)COC(=O)c2nc3nccc(C)n3n2)cc1 (stereo not given)	none
Cc1nc(N2CCCCC2)nc(N2CCCCC2)c1C=O	none
COc1ccc(OC)c(NC(=O)CS(=O)(=O)Cc2nc(-c3ccccc3C)oc2C)c1	Platelet DG rel 51
O=S(=O)(Nc1ccc(-c2nc3cccnc3s2)cc1)c1ccccc1F	SENP8 block-1 66, SENP6 block 83
O=C(CCc1ccc(S(=O)(=O)N2CCOCC2)cc1)OCC(=O)c1ccccc1	none (no result: Platelet DG rel)
Oc1c(Br)cc(Br)cc1C=Nc1cccc2ncccc12	SENP8 block-1 50, SENP6 block 72
COc1ccc(C(c2c(C)[nH]n(-c3ccccc3)c2=O)c2c(C)[nH]n(-c3ccccc3)c2=O)cc1OC	SENP8 block-2 84
COc1ccccc1N=Nc1ccc(O)c2ncccc12	SENP8 block-2 87, SENP6 block 65
CN(C)C(=O)C12CCC(C)(C(=O)C1Br)C2(C)C (stereo not given)	none
